Assay results from PubChem BioAssay AID1671190 (National Center for Advancing Translational Sciences (NCATS), 2021).
“And” between values parts separate entries of the source, which are not always exact repeats. Identical values can stand only once. Hit rate of the full screen: of about 580,000 compounds, about 6,100 (1.1%) were called active. About 15% were inconclusive and are not listed. This is one part of a sample in which actives are shown more often than they occur. Unmarked numbers belong to inactive results. Calls follow the shape of the dose curve; as a rule, active = well fitted inhibition curve with a large enough effect; inconclusive = small, poorly fitted or top-dose-only effect, or another doubt; inactive = no such curve, though single readings can be large or run the other way.

biological target: Polyunsaturated fatty acid lipoxygenase ALOX12 (Homo sapiens) (UniProt P18054); experiment: Primary qHTS assay for inhibitors of human arachidonate 12S-lipoxygenase (ALOX12): Round 2; conditions: purified 12hLO, xylenol orange hydroperoxide absorbance; series mostly up to 108 µM; activity change, negative = inhibition: at the top concentration
Sequence (P18054 whole entry, looked up): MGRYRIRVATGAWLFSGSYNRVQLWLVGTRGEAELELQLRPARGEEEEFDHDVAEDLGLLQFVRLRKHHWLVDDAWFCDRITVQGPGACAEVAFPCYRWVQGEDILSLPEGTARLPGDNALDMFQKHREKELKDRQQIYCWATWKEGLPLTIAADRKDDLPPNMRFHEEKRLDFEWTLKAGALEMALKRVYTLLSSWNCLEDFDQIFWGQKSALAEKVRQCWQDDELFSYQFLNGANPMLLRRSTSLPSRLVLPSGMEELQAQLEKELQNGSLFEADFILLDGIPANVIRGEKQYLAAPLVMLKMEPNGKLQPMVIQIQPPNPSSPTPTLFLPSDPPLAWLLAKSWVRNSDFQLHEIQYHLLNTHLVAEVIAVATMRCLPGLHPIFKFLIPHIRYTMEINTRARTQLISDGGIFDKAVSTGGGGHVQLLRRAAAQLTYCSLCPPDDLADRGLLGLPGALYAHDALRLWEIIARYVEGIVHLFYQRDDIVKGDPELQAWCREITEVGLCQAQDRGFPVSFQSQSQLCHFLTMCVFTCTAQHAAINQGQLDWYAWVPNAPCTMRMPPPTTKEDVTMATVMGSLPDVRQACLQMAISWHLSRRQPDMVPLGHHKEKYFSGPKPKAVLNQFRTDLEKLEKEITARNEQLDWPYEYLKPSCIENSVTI
Description: Assay Provider: Theodore R. Holman Ph.D. University of California, Santa Cruz, California Human lipoxygenase 12hLO is a member of the closely related lipoxygenase family of enzymes which catalyze the site-specific oxidation of arachidonic acid to various hormone precursor molecules and as such is a candidate for drug development in a variety of disease areas, such as cancer and inflammation. Inhibition of 12hLO activity was screened by utilizing arachidonic acid as a substrate. The extent of hydroperoxide product formation was measured by a secondary chromogenic reaction in which xylenol orange (XO, Sigma-Aldrich, cat. number 39,818-7) reacts with the ferric ions produced from the reaction between the hydroperoxide and ferrous ions. The Fe (III)-XO complex is characterized with red-shifted absorbance at 560 nm. A purified preparation of human 12hLO was supplied by Dr. Holman laboratory, University of California, Santa Cruz.
PROTOCOL TABLE SEQUENCE No. (e.g., 1, 2, 3, etc.); […] (e.g., Cells, Incubation, Reagent, etc.); VALUE; DESCRIPTION 1; Enzyme; 3 uL; 150 nM 12hLO enzyme solution dispensed in 1536-well Greiner black, clear bottom plates. 2; Compound; 23 nL; compounds and controls were added. 3; Incubate; 15 min; room temperature. 4; Substrate; 1 uL; 40 uM arachidonic acid (final concentration). 5; Incubate; 30 min; room temperature. 6; Reagent; 4 uL; Fe-XO solution was added to each well. 7; Incubation; 30 min; room temperature 8; Detector; absorbance; Read 1 at 405 nm absorbance using ViewLux (Perkin-Elmer) CCD imager. 9; Detector; absorbance; Read 2 at 573 nm absorbance using ViewLux (Perkin-Elmer) CCD imager. NOTES (numbers refer to sequence above) 1; 150 nM 12hLO (final concentration) in buffer solution (25 mM Hepes, 0.01% Triton X-100, pH 7.0) was dispensed in columns 1, 2, 5-48. Column 1 is neutral (100% activity). Buffer only was dispensed in columns 3 and 4 as no enzyme negative controls. The plates were covered with metal lids with gas-exchange holes. 2; Compounds were pin transferred via a Kalypsys Pin Tool (Wako USA) in column 5-48. Control compound was transferred in column 2, titration of nordihydroguaiaretic acid (NDGA, Sigma-Aldrich, N5023) with top concentration of 20 mM in DMSO then 1:3 dilution in duplicate. Dilution factor of 23 nL into 4 uL final assay volume. 3; Covered assay plates were incubated for 15 min at room temperature. 4; Substrate was added to start the reaction; 40 uM arachidonic acid (Sigma-Aldrich, St. Louis, MO) was dispensed throughout the plate. 6; Chromogenic detection reagent solution (divalent iron/xylenol orange, Fe-XO) was added to each well: 200 uM xylenol orange, 300 uM ferrous ammonium sulfate prepared freshly in 50 mM sulfuric acid. 8, 9; Two absorbance readouts were obtained at 405 nm and at 573 nm using a ViewLux high-throughput CCD plate imager (Perkin-Elmer). The 573 to 405 (Read 2 / Read 1) absorbance ratio was used to compute reaction progress.
% is scaled to controls: 0 for no effect and ±100 for the full control effect; potency is read from the fitted curve at half-maximal effect.

Row | SMILES | Potency | activity change, negative = inhibition
1 | O=C(Nc1cccc(Br)c1)c1csc2c1CCCC2 | – | -49.6%
2 | Cc1ccnc(-c2cccc([N+](=O)[O-])c2)[n+]1[O-] | – | -31.8%
3 | Cc1cc2nc(-c3ccc(NC(=O)c4cc5ccccc5o4)cc3)oc2cc1C | – | -10.3%
4 | [O-]/[N+](=C\c1ccc2ccccc2n1)c1ccccc1 | 11.2 µM (active) | –
5 | Cn1c(COc2ccc(Cl)cc2)nnc1SCC(O)COc1ccc(C(C)(C)C)cc1 (stereo unspecified) | – | -24.4%
6 | NS(=O)(=O)c1ccc(CCNc2ncnc3c2cnn3-c2ccccc2Cl)cc1 | – | 34.2%
7 | CN(C)C(=O)c1cccnc1OC1CCN(C(=O)Nc2cc(F)cc(F)c2)C1 (stereo unspecified) | – | -0.265%
8 | COc1ccc(C(=O)CSc2nnc(NC(=O)C3CC(=O)N(c4cccc(OC)c4)C3)s2)cc1 (stereo unspecified) | – | 8.34%
9 | Cc1[nH]c2ccccc2c1C=O | – | 8.16%
10 | CCOc1ccc(CNC(=O)c2cc(-c3ccc(Cl)s3)nc3ccccc23)cc1 | – | 3.09%
11 | Cc1ccc(C(=O)c2ccccc2C(=O)OCc2ccccc2Cl)cc1 | – | -2.13%
12 | O=C(CN1CCN(C/C=C/c2ccccc2)CC1)Nc1ccc(F)cc1F | – | 3.73%
13 | CCc1ccc(C(=O)Nc2ccccc2C#N)s1 | – | -101%
14 | O=C(NC1CCCCCC1)C1CCN(C(=O)c2ccc(Cl)cc2)CC1 | – | 240%
15 | O=C(Cn1c(=O)n(CCc2ccccc2)c(=O)c2sccc21)c1ccc(Cl)cc1 | 22.4 µM (active) | –
16 | COc1cccc(-c2nc(SCC(=O)Nc3nccs3)c(-c3ccc(Cl)cc3)[nH]2)c1 | – | 9.61%
17 | O=C1C(=O)N(CCCN2CCOCC2)C(c2ccc([N+](=O)[O-])cc2)/C1=C(\O)c1ccc2c(c1)OCCO2 (stereo unspecified) | – | -19.6%
18 | O=C(Nc1ccc(Cl)cc1)c1csc(C(O)c2cccc(C(F)(F)F)c2)n1 (stereo unspecified) | 22.4 µM (active) | –
19 | Cn1cc(CN2CCn3c(nnc3[C@@H]3C[C@@H](O)CN3Cc3ccccc3)C2)c2ccccc21 | – | -4.36%
20 | O=C(COC(=O)CNC(=O)c1cccc(Cl)c1)Nc1ncc(C(F)(F)F)cc1Cl | – | -24.8%
21 | Cc1cc(/C=N/NC(N)=O)c(C)n1C1CCCCC1 | – | 6.3%
22 | CC(=O)c1c(N2CCOCC2)nc(=S)n(-c2cc(C)ccc2C)c1C | – | -29.5% [at 57.4 µM]
23 | O=C(Nc1ccc2nc(N3CCCC3)sc2c1)c1ccc(F)cc1 | – | 2.62%
24 | O=C(NC1CCN(CCCc2nc3ccccc3o2)CC1)C1CCCCC1 | – | -5.42%
25 | C=CCNc1nc(Nc2ccc(Cl)cc2)nc(OC)n1 | 39.8 µM (active) | –
26 | O=C(NC1CC1)c1ccccc1OCC1CCCN(Cc2ccncc2F)C1 (stereo unspecified) | – | 57.2%

Row | SMILES | Potency | activity change, negative = inhibition
27 | COc1ccc(-n2c(-c3ccc(OC)c(OC)c3)n[nH]c2=S)cc1 | 17.8 µM (active) | –
28 | O=C(NCCc1ccco1)C1c2ccccc2C(=O)N(Cc2ccccc2)C12CCCC2 (stereo unspecified) | – | -28.6%
29 | COc1cccc(C(=O)N2CCc3nc(C4CC4)nc(-c4ccc(Cl)cc4)c3C2)c1 | 10 µM (active) | –
30 | COc1cccc(-c2cn3c(n2)NCCC3)c1 | – | 37.1%
31 | O=C(Nc1ccc(F)c(F)c1)c1nc2ccccc2nc1N1CCOCC1 | – | -46.7%
32 | Cn1nc(C2CCN(C(=O)c3cccc(Cl)c3)CC2)[nH]c1=O | – | 47.3% [at 176 µM]
33 | CCOc1ccc(NC(=O)c2ccc(Cl)cc2)c2cccnc12 | – | -4.2%
34 | COc1c(O)cc2oc(-c3ccc(O)c(O)c3)cc(=O)c2c1O | 31.6 µM (active) | –
35 | CCNC(=O)CN1CCCN(C(=O)CCCc2c[nH]c3ccccc23)CC1 | – | 9.16%
36 | CCc1cccc(C)c1NC(=O)Cn1ccn(-c2ccccc2)c(=O)c1=O | – | 27.8%
37 | Fc1ccc(OC2CN(Cc3cccnc3)C2)c(F)c1 | – | 10.3% [at 12.5 µM]
38 | Cn1nc(C(C)(C)C)cc1NC(=O)c1cccc(F)c1 | – | -45%
39 | CCc1ccc(N2CC(O)=C(c3nc4ccccc4c(=O)[nH]3)C2=N)cc1 | – | -5.65%
40 | N#Cc1ccccc1Sc1ccccc1C(=O)Nc1ccc2c(c1)CCC2 | 20 µM (active) | –
41 | Cc1ccc(-c2cn3nc(N4CCCC(C(=O)NCCc5cccs5)C4)sc3n2)cc1 (stereo unspecified) | – | -18.5%
42 | O=C(CSCc1ccc(Cl)cc1)N1CCCCC1 | – | -10.3%
43 | Cc1ccccc1NC(=O)CSc1nnc(C)n1-n1cccc1 | – | 0.567%
44 | CC(C)Oc1ccc(NC(=O)c2cc3ccccc3o2)cc1 | – | 0.347%
45 | O=S(=O)(c1ccc2nc(N3CCN(c4cccc(Cl)c4)CC3)ccc2c1)N1CCCCC1 | – | -26%
46 | CC(Sc1ccc(Cl)cc1)C(=O)NCCC(=O)N1CCCC1 (stereo unspecified) | – | -3.96%
47 | N#Cc1cccnc1-c1cccc(C(=O)O)c1 | 56.2 µM (active) | –
48 | O=C(CC(NC(=O)c1ccccc1)c1ccccc1)NC12CC3CC(CC(C3)C1)C2 (stereo unspecified) | – | 56.1%
49 | CCOC(=O)/C(=C/c1ccc(Cl)s1)c1nccn1C | – | -9.62%
50 | NNc1nc2c(Cl)cccc2s1 | 17.8 µM (active) | –
51 | CCc1ccc(-c2cc(C(=O)NCc3ccco3)c3ccccc3n2)s1 | 17.8 µM (active) and 35.5 µM (active) | –
